The text below walks through data of PMC4081100, “A DNA-binding-site landscape and regulatory network analysis for NAC transcription factors in Arabidopsis thaliana”.

Chain of GST-NTL6(1-168) (Q9SCK6 1-168): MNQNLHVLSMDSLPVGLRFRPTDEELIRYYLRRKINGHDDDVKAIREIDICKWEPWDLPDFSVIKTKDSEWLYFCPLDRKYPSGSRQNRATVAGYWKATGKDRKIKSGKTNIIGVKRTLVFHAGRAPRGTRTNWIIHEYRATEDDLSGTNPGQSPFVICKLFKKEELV

The target of one assay is T1, GST-ANAC092(1-176) (Arabidopsis thaliana, UniProt Q9FKA0 1-176).
T1 sequence: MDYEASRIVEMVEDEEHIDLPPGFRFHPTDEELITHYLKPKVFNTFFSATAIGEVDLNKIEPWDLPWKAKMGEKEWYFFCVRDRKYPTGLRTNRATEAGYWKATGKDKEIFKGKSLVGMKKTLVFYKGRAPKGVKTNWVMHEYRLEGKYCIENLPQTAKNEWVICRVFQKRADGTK
As to the kind of experiment: universal protein binding microarray (PBM); transcription factors of Arabidopsis thaliana; high values mean tight binding. Particulars: protein: recombinant; tags: GST; chain copies: 2; dsDNA, one strand shown. In short, it runs like this:
(§1)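 For zinc-finger proteins, zinc acetate was added while GST-tagged NAC-domain, full-length or DNA-binding-domain proteins were induced in cells. Purification used glutathione–Sepharose 4B, and quantification used A280 or anti-GST western blot. Custom all-10-mer Agilent 4 × 180K arrays, made double-stranded by primer extension, each received a protein at 200 to 500 nM final in duplicate. Scoring covered gapped and ungapped 8-mers, with binding given as the normalised enrichment score (E-score).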
For GGGGAAAC, the binding signal is 0.177 E-score.

For the sequence AGGGAAAG, the binding signal came to 0.0861 E-score.

GAAGTAAC: the binding signal was determined as 0.249 E-score.

As to CGTCAAAG, the binding signal was 0.0844 E-score.

For the sequence ACCGTTGA, the binding signal was 0.112 E-score.

Take CTGTTGAC: the binding signal is 0.105 E-score.

Regarding GTCAAGAA, the binding signal was determined as 0.0716 E-score.

As for AAGGAAGC, the binding signal is 0.219 E-score.

As to CGAAGGAA, the binding signal stood at 0.176 E-score.

GGGGGAAA: the binding signal was found to be 0.117 E-score.

Consider GCTTTCCC, for which the binding signal amounted to 0.124 E-score.

In the case of GCGTCAAC, the binding signal stood at 0.119 E-score.

Regarding TAGGGAAA, the binding signal is 0.106 E-score.

As to AGGAAAGG, the binding signal came out at 0.0968 E-score.

Consider CTTTGACC, for which the binding signal came out at 0.051 E-score.

In a further assay the target is GST-NTL6(1-168) (Arabidopsis thaliana, UniProt Q9SCK6 1-168). The assay is described as above. The following applies: protein: recombinant; tags: GST; chain copies: 2; dsDNA, one strand shown. The method in brief:
as §1
Turning to GGGGAAAC, the binding signal amounted to 0.17 E-score.

For the sequence CTTAGTCA, the binding signal was 0.243 E-score.

In the case of AGCGTTGA, the binding signal was found to be 0.0737 E-score.

In the case of AATTGACT, the binding signal was determined as 0.0713 E-score.

For AGGGAAAG, the binding signal worked out at 0.115 E-score.

Consider CTTAAGGA, for which the binding signal worked out at 0.401 E-score.

For the sequence GAAGTAAC, the binding signal amounted to 0.381 E-score.

For the sequence AAGGGTCA, the binding signal was found to be 0.0797 E-score.

For the sequence AAAGTCAA, the binding signal worked out at 0.0854 E-score.

Take AAGTCAAG: the binding signal amounted to 0.113 E-score.

Regarding AAGGAAGC, the binding signal was 0.43 E-score.

As for CGAAGGAA, the binding signal came to 0.473 E-score.

With GGGGGAAA, the binding signal is 0.314 E-score.

Consider GCTTTCCC, for which the binding signal worked out at 0.142 E-score.

For the sequence TAGGGAAA, the binding signal came out at 0.177 E-score.

As to AGGAAAGG, the binding signal worked out at 0.0725 E-score.

As to AAGTCAAT, the binding signal stood at 0.118 E-score.

Another assay concerns the target T2, GST-ANAC019 NAC domain (Arabidopsis thaliana, UniProt Q9C932 14-162).
T2 sequence: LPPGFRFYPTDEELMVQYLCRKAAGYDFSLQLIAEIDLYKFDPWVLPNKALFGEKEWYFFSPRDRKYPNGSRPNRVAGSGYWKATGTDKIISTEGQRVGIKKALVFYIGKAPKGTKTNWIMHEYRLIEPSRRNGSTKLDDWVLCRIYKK
The description is as above. The following applies: protein: recombinant; tags: GST; chain copies: 2; dsDNA, one strand shown. The method in brief: as §1
Regarding GGGGAAAC, the binding signal came to 0.152 E-score.

For GAGTTGAC, the binding signal stood at 0.0811 E-score.

Turning to AGGGAAAG, the binding signal is 0.129 E-score.

Regarding CGTCAAAG, the binding signal stood at 0.0986 E-score.

For CTGTTGAC, the binding signal is 0.107 E-score.

For CGTAGTCA, the binding signal is 0.0805 E-score.

As for GGGGTCAA, the binding signal turned out to be 0.133 E-score.

With GGGGGAAA, the binding signal was found to be 0.12 E-score.

For GCTTTCCC, the binding signal was determined as 0.0714 E-score.

As to GCGTCAAC, the binding signal worked out at 0.0778 E-score.

Consider TAGGGAAA, for which the binding signal was 0.0861 E-score.

On to AGGAAAGG, for which the binding signal was 0.0699 E-score.

For AGTCTACG, the binding signal came out at 0.0568 E-score.

CTGACTTC: the binding signal was 0.0546 E-score.

Another assay addresses T3, GST-ANAC055(1-171) (Arabidopsis thaliana, UniProt Q9LDY8 1-171).
T3 sequence: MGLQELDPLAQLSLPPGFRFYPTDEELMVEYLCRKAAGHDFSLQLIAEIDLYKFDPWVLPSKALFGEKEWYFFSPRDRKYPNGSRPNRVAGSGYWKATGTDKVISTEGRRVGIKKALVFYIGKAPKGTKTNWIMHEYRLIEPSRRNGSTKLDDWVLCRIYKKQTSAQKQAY
Described as above. The following applies: protein: recombinant; tags: GST; chain copies: 2; dsDNA, one strand shown. In short, it runs like this:
as §1
Turning to GTCAAAGA, the binding signal was found to be 0.078 E-score.

As for AATTGACT, the binding signal was 0.0891 E-score.

Regarding TCAAGTCA, the binding signal turned out to be 0.0629 E-score.

GAAGTAAC: the binding signal was found to be 0.106 E-score.

Regarding GTCAAGAA, the binding signal worked out at 0.0615 E-score.

AAAGTCAA: the binding signal amounted to 0.0717 E-score.

Regarding AAGGAAGC, the binding signal turned out to be 0.0894 E-score.

On to CGAAGGAA, for which the binding signal worked out at 0.0644 E-score.

A further assay deals with T4, GST-ATAF1 NAC domain (Arabidopsis thaliana, UniProt Q39013 7-158).
T4 sequence: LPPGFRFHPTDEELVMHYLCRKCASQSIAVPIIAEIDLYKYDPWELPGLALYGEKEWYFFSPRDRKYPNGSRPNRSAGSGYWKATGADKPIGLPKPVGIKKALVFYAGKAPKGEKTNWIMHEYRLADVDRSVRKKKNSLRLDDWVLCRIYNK
Described as above. Particulars: protein: recombinant; tags: GST; chain copies: 2; dsDNA, one strand shown. The method in brief:
as §1
Regarding CTTAGTCA, the binding signal was found to be 0.101 E-score.

Take AATTGACT: the binding signal was 0.141 E-score.

Take TCAAGTCA: the binding signal was 0.0801 E-score.

As for TAAAGTCA, the binding signal was determined as 0.0969 E-score.

Regarding GAAGTAAC, the binding signal is 0.0921 E-score.

Take CGTAGTCA: the binding signal was found to be 0.117 E-score.

As for GTCAAGAA, the binding signal turned out to be 0.114 E-score.

On to AAAGTCAA, for which the binding signal was found to be 0.118 E-score.

Regarding AAGTCAAG, the binding signal came out at 0.0757 E-score.

With CGAAGGAA, the binding signal was found to be 0.057 E-score.

Take TAGGGAAA: the binding signal is 0.088 E-score.

On to TCAGTCAA, for which the binding signal was 0.0626 E-score.

Regarding AAGTCAAT, the binding signal amounted to 0.126 E-score.

A further assay concerns the target T5, GST-ANAC092(1-285) full length (Arabidopsis thaliana, UniProt Q9FKA0 1-285).
T5 sequence: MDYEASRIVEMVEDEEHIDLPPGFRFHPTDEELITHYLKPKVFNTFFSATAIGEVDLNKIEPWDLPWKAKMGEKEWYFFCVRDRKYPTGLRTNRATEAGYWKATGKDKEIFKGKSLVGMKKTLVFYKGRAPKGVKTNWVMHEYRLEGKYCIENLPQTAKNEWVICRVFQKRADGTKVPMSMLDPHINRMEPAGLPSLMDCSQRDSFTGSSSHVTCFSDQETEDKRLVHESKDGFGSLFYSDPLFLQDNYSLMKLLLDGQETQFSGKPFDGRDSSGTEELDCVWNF
Described as above. The following applies: protein: recombinant; tags: GST; chain copies: 2; dsDNA, one strand shown. The method in brief:
as §1
On to GGGGAAAC, for which the binding signal was found to be 0.217 E-score.

AGCGTTGA: the binding signal is 0.0576 E-score.

With GTCAAAGA, the binding signal was 0.0725 E-score.

As for AATTGACT, the binding signal worked out at 0.0602 E-score.

As for TCAAGTCA, the binding signal was 0.196 E-score.

For the sequence GTCAAGCA, the binding signal turned out to be 0.106 E-score.

Consider TAAAGTCA, for which the binding signal is 0.0547 E-score.

With GAAGTAAC, the binding signal came out at 0.325 E-score.

In the case of CGTCAAAG, the binding signal was found to be 0.149 E-score.

As for ACCGTTGA, the binding signal was 0.205 E-score.

GTCAGTCA: the binding signal was found to be 0.1 E-score.

Consider CTGTTGAC, for which the binding signal worked out at 0.0644 E-score.

Regarding GGGGTCAA, the binding signal stood at 0.101 E-score.

For GTCAAGAA, the binding signal came out at 0.124 E-score.

In the case of AAGTCAAG, the binding signal is 0.14 E-score.

With AAGGAAGC, the binding signal was 0.13 E-score.

Take CGAAGGAA: the binding signal was found to be 0.0784 E-score.

In the case of GGGGGAAA, the binding signal stood at 0.139 E-score.

GCTTTCCC: the binding signal was determined as 0.117 E-score.

Turning to GCGTCAAC, the binding signal was found to be 0.109 E-score.

TAGGGAAA: the binding signal was 0.115 E-score.

AGTCAGAA: the binding signal was determined as 0.0656 E-score.

Turning to ACGTTGAC, the binding signal turned out to be 0.144 E-score.

In the case of AAGTCAAT, the binding signal was 0.119 E-score.

The target of the next assay is T6, GST-NAP(1-166) (Arabidopsis thaliana, UniProt O49255 1-166).
T6 sequence: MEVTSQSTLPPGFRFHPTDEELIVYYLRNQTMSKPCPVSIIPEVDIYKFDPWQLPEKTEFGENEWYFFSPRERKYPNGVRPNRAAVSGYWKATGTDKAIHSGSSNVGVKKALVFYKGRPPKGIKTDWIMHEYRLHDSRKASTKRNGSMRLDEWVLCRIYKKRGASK
The assay is described as above. Particulars: protein: recombinant; tags: GST; chain copies: 2; dsDNA, one strand shown. The method in brief:
as §1
For the sequence GGGGAAAC, the binding signal was found to be 0.12 E-score.

Consider ACCGTTGA, for which the binding signal came out at 0.132 E-score.

On to GTCAAGAA, for which the binding signal came out at 0.0595 E-score.

Regarding CGAAGGAA, the binding signal came to 0.0729 E-score.

Turning to AGTCAGAA, the binding signal was 0.0823 E-score.

For ACGTTGAC, the binding signal was determined as 0.0955 E-score.

In a further assay the target is T7, GST-NST2(1-184) (Arabidopsis thaliana, UniProt Q9M274 1-184).
T7 sequence: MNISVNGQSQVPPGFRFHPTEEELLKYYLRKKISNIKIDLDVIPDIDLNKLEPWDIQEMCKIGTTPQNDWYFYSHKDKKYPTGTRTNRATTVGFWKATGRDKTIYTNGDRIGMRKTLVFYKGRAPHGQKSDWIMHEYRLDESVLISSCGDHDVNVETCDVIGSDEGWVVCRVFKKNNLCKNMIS
The assay is described as above. Particulars: protein: recombinant; tags: GST; chain copies: 2; dsDNA, one strand shown. The method in brief:
as §1
Turning to AGCGTTGA, the binding signal was 0.0637 E-score.

For the sequence GTCAAAGA, the binding signal is 0.053 E-score.
